Screening results as filed in PubChem.
In the library only some 3.7% were active in any assay of this set; here they are far more common.
VDR inhibitor: blocks the human vitamin D receptor. 0.93% of 400,000 active. AID 504847. VDR-SRC2-3 peptide fluorescence polarization, 2 h. Potency, µM, for inactives: max response, negative = inhibition, most hits filed as inhibitors. P11473; note: potency is the fitted concentration of half-maximal effect; % is set by controls: 0 for no effect and ±100 for the full control effect
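Compounds are added to VDR with labelled SRC2-3 coactivator peptide and held 2 h at room temperature. Inhibition of the VDR–peptide interaction is then read as a change in fluorescence polarization.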
FEN1 inhibitor: inhibitors of human flap endonuclease 1. 0.35% of 390,000 active. P39748. Recombinant FEN1 flap cleavage, fluorescence, 15 min. Potency, µM (series often up to 114 µM), for inactives: at the highest dose activity change, negative = inhibition, most hits filed as inhibitors; note: potency is the fitted concentration of half-maximal effect; % is set by controls: 0 for no effect and ±100 for the full control effect; nearly all actives have a fitted effect of over 65% in size
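In this screen, 50 nM flap DNA substrate was added to 10 nM FEN1 pretreated with compound for 15 min at room temperature; cleavage was followed with reads at 0 and 15 min, and Hill fitting gave concentration–response parameters.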
TCR act: activators of T cell receptors. 330,000 tested, under 10 active. Potency, µM (top dose mostly 9.22 µM), inactives show at the top dose activation of IL-2 secretion, hits mostly activators. primary human leukocytes, anti-CD3, IL-2 HTRF, 48 h; note: % of control where 0% means no effect
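Primary human leukocytes were stimulated with a-CD3 beads plus compounds for 48 hr without co-stimulation; secreted IL-2 was quantified by HTRF using a-IL-2-K (europium cryptate) and a-IL-2-d2, excited at 320nm with acceptor emission read at 665nm.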
PLK1 PBD block: PLK1 (human) polo-box domain binding inhibition; P53350; Plk1 PBD binding of FITC phosphopeptide, fluorescence polarization; Potency, µM, without a hit: max response, negative = inhibition, most hits filed as inhibitors; 2.8% of 360,000 active; AID 720504; note: potency is the fitted concentration of half-maximal effect; series mostly up to about 57 µM; % is set by controls: 0 for no effect and ±100 for the full control effect; nearly all actives have a fitted effect of over 65% in size
Target sequence (P53350 whole entry, looked up, the tested form may be a part): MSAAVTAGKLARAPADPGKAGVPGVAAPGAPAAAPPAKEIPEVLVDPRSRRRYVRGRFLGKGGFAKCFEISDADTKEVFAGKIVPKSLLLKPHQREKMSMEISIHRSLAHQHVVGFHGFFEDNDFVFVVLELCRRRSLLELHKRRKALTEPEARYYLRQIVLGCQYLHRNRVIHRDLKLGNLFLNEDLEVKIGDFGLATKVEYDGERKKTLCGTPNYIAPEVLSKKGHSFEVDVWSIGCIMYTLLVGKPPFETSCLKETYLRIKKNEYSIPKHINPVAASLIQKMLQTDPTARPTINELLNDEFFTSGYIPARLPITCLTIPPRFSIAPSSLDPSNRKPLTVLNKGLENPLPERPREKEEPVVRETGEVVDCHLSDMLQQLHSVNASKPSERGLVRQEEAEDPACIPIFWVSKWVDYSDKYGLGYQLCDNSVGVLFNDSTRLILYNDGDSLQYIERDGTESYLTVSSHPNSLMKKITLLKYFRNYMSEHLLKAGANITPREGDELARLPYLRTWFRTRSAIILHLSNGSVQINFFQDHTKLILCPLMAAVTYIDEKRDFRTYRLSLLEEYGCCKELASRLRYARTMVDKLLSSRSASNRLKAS
PI5P4K alpha inh: PI5P4K alpha (human) kinase inhibition | max response, % | 1.2% of 330,000 active | PI5P4Kalpha enzyme, ADP-Glo luminescence, 60 min; hits give low values; active = max response of -50% or lower; inconclusive = between -30% and -50%; inactive = -30% or higher; note: value at the top dose of about 77 µM; % is set by controls: 0 for no effect and ±100 for the full control effect
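Compounds were pin-transferred onto PI5P4Kalpha and substrate in HEPES pH 7.4 buffer with EGTA, CHAPS and 5% DMSO. ATP (5 microM final) started the reaction, which ran 60 minutes at room temperature before ADP-Glo detection.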
WRN inhibitor: WRN helicase (human) inhibition; 0.46% of 360,000 active; Potency, µM (titrated, usually from 114 µM), for inactives: at the highest dose activity change, negative = inhibition, actives largely listed as inhibitors; WRN helicase unwinding, fluorescent forked duplex, kinetic; note: potency is the fitted concentration of half-maximal effect; % is set by controls: 0 for no effect and ±100 for the full control effect; nearly all actives have a fitted effect of over 55% in size
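Enzyme (20 nM final) and test compound sit together 15 min at room temperature before substrate addition. Substrate is a single-forked duplex oligonucleotide (100 nM) labelled with fluorophore and quencher, with 2 mM ATP; helicase unwinding raises red fluorescence, read kinetically.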
VDR inh confirm: confirmation of human vitamin D receptor inhibitors. 89% of 840 active. Potency, µM, most hits filed as inhibitors. shares compounds with VDR inhibitor. VDR-coactivator inhibition assay, qHTS confirmation; note: potency is the fitted concentration of half-maximal effect
VDR FP fluor: VDR (human) coactivator binding inhibition, fluorescein polarization; shares compounds with VDR inhibitor; VDR-coactivator binding, fluorescein fluorescence polarization; Potency, µM (highest dose often 57.1 µM), for inactives: at the highest dose activity change, negative = inhibition, most hits filed as inhibitors; 48% of 840 active; note: potency is the fitted concentration of half-maximal effect
VDR bla: inhibits human VDR in beta-lactamase reporter cells; VDR beta-lactamase reporter cells, FRET ratio; cells co-treated with VDR agonist LG190178; shares compounds with VDR inhibitor; Potency, µM (doses to about 46.1 µM), without a hit: at the top dose activity change, negative = inhibition, actives largely listed as inhibitors; 23% of 840 active; note: potency is the fitted concentration of half-maximal effect; % is set by controls: 0 for no effect and ±100 for the full control effect
VDR cytotox: cell toxicity, VDR inhibitor hit counter-screen. Potency, µM (doses to about 48.3 µM), for the others: at the highest dose activity change, negative = cytotoxicity, usual class: cytotoxic. shares compounds with VDR inhibitor. AID 602204. cytotoxicity counter-screen, cell viability, qHTS. 18% of 840 active;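 note: potency is the fitted concentration of half-maximal effect; plate controls were DMSO for no effect and high-concentration cycloheximide for full effect; nearly all actives have a fitted effect of over 75% in size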
TbPYK confirm: Trypanosoma brucei pyruvate kinase inhibition, cherry-pick confirmation | shares compounds with PLK1 PBD block | recombinant TbPYK, Kinase-Glo ATP luminescence | Potency, µM (top dose mostly 76.9 µM), for the others: top-dose activity change, negative = inhibition, actives largely listed as inhibitors | 67% of 890 active; note: potency is the fitted concentration of half-maximal effect; % is set by controls: 0 for no effect and ±100 for the full control effect; nearly all actives have a fitted effect of over 70% in size
TbPYK ADP-Glo: inhibits T. brucei pyruvate kinase in orthogonal ADP-Glo assay | 62% of 890 active | AID 720584 | Potency, µM (highest dose often 76.9 µM), without a hit: at the top dose activity change, negative = inhibition, most hits filed as inhibitors | shares compounds with PLK1 PBD block | recombinant TbPYK, ADP-Glo luminescence, 60 min; note: potency is the fitted concentration of half-maximal effect; % is set by controls: 0 for no effect and ±100 for the full control effect; nearly all actives have a fitted effect of over 75% in size
* marks the source's active call; other numbers are inactive results; [ ] = dose if it differs, or a comment. Unless noted, calls come from the whole dose curve; as a rule, active = well fitted curve in the direction sought with a large enough effect; inconclusive = small, poorly fitted or top-dose-only effect, or another doubt; inactive = no such curve, though single readings can be large; an effect the other way counts as inactive or inconclusive.

What do the screens show for `Cc1ccc(NC(=O)CSc2nnc(-c3ccccc3)n2C)cc1`?
FEN1 inhibitor: 0.3%

How did NC(=O)c1c(N)sc2c1CCCCC2 do in these assays?
VDR inhibitor: 79.4µM*; FEN1 inhibitor: -3.9%; TCR act: 3.2%; PLK1 PBD block: inconclusive; PI5P4K alpha inh: inconclusive; WRN inhibitor: -10.8%; VDR inh confirm: 17.8*; VDR FP fluor: 14.1µM*; VDR bla: -1.4%; VDR cytotox: -7.7%; TbPYK confirm: inconclusive; TbPYK ADP-Glo: inconclusive

How did CC(C)(C)c1cc(C(c2cccnc2)N2CCN(CCO)CC2)cc(C(C)(C)C)c1O (stereo unspecified) do in these assays?
VDR inhibitor: 25.1µM*; FEN1 inhibitor: inconclusive; TCR act: 0.6%; PLK1 PBD block: 1.89µM*; WRN inhibitor: inconclusive; VDR inh confirm: 3.77*; VDR FP fluor: 3.98µM*; VDR bla: 16.4µM*; VDR cytotox: inconclusive; TbPYK confirm: 0.316µM*; TbPYK ADP-Glo: 2.82µM*

Results for CCN(CC)c1cc2c(cc1F)c(=O)c(S(=O)(=O)c1ccc(C)cc1)cn2Cc1ccc(F)cc1 ?
VDR inhibitor: 10.8%; FEN1 inhibitor: 8.9%

How did O=C1CCC(C(=O)Nc2cccc(S(=O)(=O)Nc3ccccc3F)c2)=NN1 do in these assays?
VDR inhibitor: 25.1µM*; FEN1 inhibitor: inconclusive; TCR act: 0.2%; PLK1 PBD block: 2.38µM*; PI5P4K alpha inh: -12.0; WRN inhibitor: -28.2%; VDR inh confirm: inconclusive; VDR FP fluor: inconclusive; VDR bla: 25.2%; VDR cytotox: 14.1%; TbPYK confirm: 6.31µM*; TbPYK ADP-Glo: 6.31µM*

How did O=C(Nc1ccccc1)c1ccc(NCC2CCCO2)c([N+](=O)[O-])c1 (stereo unspecified) do in these assays?
VDR inhibitor: -8.0%; FEN1 inhibitor: -4.5%; TCR act: 6.0%[46.1 µM]; PLK1 PBD block: -4.9%; PI5P4K alpha inh: -5.7; WRN inhibitor: 0.2%

What do the screens show for `CN1CCN(C(=O)c2sc(=S)n(-c3ccccc3)c2N)CC1`?
VDR inhibitor: 44.7µM*; FEN1 inhibitor: -8.0%; TCR act: 1.5%; PLK1 PBD block: 1.5µM*; PI5P4K alpha inh: inconclusive; WRN inhibitor: inconclusive; VDR inh confirm: 10.6*; VDR FP fluor: inconclusive; VDR bla: -4.7%; VDR cytotox: -4.5%; TbPYK confirm: 0.631µM*; TbPYK ADP-Glo: 0.891µM*

Results for Cc1ccc(SCC(=O)c2ccc(CC(=O)O)s2)cc1 ?
VDR inhibitor: -13.8%; FEN1 inhibitor: -3.4%; TCR act: 2.7%; PLK1 PBD block: inconclusive; PI5P4K alpha inh: inconclusive; WRN inhibitor: inconclusive
